SMILES strings stand for the structures. Where a name gives a salt, the structure may show the parent alone. ± gives the standard deviation of the averaged measurements.

The experiment concerns A549. Kind of experiment: relative viability (normalised to negative control = 1, bortezomib = 0) (fraction); higher = less cytotoxic. The following applies: inflammatory serum-free RHB-A with cytokines + LPS; 5 d + 24 h CellTiter-Blue; compound 300 nM; GSK126 pretreatment: none (vehicle). A general note: Alamar Blue is a resazurin reagent that responds to reducing activity.
In the case of `Cc1c2oc3c(C)ccc(C(=O)N[C@@H]4C(=O)N[C@H](C(C)C)C(=O)N5CCC[C@H]5C(=O)N(C)CC(=O)N(C)[C@@H](C(C)C)C(=O)O[C@@H]4C)c3nc-2c(C(=O)N[C@@H]2C(=O)N[C@H](C(C)C)C(=O)N3CCC[C@H]3C(=O)N(C)CC(=O)N(C)[C@@H](C(C)C)C(=O)O[C@@H]2C)c(N)c1=O` [Dactinomycin], the relative viability came to 0.00607 ± 0.0081.

For the molecule `N#C/C(=C/c1ccc(O)c(O)c1)C(=O)NCc1ccccc1` [AG-490; Tyrphostin AG 490], the relative viability worked out at 0.873 ± 0.11.

Turning to `C[C@@H](CN1CC(=O)NC(=O)C1)N1CC(=O)NC(=O)C1` [Dexrazoxone; Dexrazoxane], the relative viability was 0.908 ± 0.13.

For `CC(C)(C)Cn1c(N)nc2ccc(-c3[nH]c(C(C)(C)C)nc3-c3ccc(F)cc3)nc21`, the relative viability was 1.15 ± 0.18.

For `CNC(=O)c1cc(Oc2ccc(NC(=O)Nc3ccc(Cl)c(C(F)(F)F)c3)c(F)c2)ccn1` [Regorafenib; BAY 73-4506(Regorafenib)], the relative viability came out at 0.913 ± 0.014.

For `Cc1ccc(NC(=O)c2ccc(CN3CCN(C)CC3)cc2)cc1Nc1nccc(-c2cccnc2)n1`, the relative viability was found to be 1 ± 0.093.

Regarding `Nc1nccc(Oc2ccc(NC(=O)c3c[nH]cc(-c4ccc(F)cc4)c3=O)cc2F)c1Cl`, the relative viability is 1.12 ± 0.18.

For the molecule `Cc1cccc(-c2[nH]c(C(C)(C)C)nc2-c2ccc3nccnc3c2)n1`, the relative viability amounted to 0.887 ± 0.067.

Turning to `NC(N)=NC(N)=NCCc1ccccc1` [Phenformin hydrochloride], the relative viability came out at 0.966 ± 0.13.

As for `O=c1c(O)c(-c2ccc(O)c(O)c2)oc2cc(O)cc(O)c12` [QUERCETIN; Quercetin(Sophoretin); Quercetin dihydrate], the relative viability stood at 0.945 ± 0.058.

Consider `CC(C)CC(=O)Nc1n[nH]c2c1CN(C(=O)C1CCN(C)CC1)C2(C)C`, for which the relative viability came out at 0.787 ± 0.033.

Take `Nc1nc(Nc2ccc(S(N)(=O)=O)cc2)nn1C(=O)c1c(F)cccc1F`: the relative viability was 1.07 ± 0.099.

As for `CS(=O)(=O)c1ccc(C(=O)Nc2ccc(Cl)c(-c3ccccn3)c2)c(Cl)c1` [Vismodegib], the relative viability was 1.03 ± 0.074.

On to `COc1cc([C@@H]2c3cc4c(cc3[C@@H](O[C@@H]3O[C@@H]5CO[C@@H](C)O[C@H]5[C@H](O)[C@H]3O)[C@H]3COC(=O)[C@H]23)OCO4)cc(OC)c1O` [Etoposide], for which the relative viability came to 0.845 ± 0.047.

Turning to `O=C(NC[C@H](O)CO)c1ccncc1Nc1ccc(I)cc1F`, the relative viability stood at 0.159 ± 0.025.

Consider `O=C1NC(=O)/C(=C/c2ccc(-c3ccc(F)cc3O)o2)S1`, for which the relative viability came out at 0.839 ± 0.1.

Turning to `CNC(=O)Nc1ccc(-c2nc(N3CC4CCC(C3)O4)c3cnn(C4CCC5(CC4)OCCO5)c3n2)cc1`, the relative viability worked out at 0.237 ± 0.035.

With `CC(=O)O[C@H]1C(=O)[C@@]2(C)[C@H]([C@H](OC(=O)c3ccccc3)[C@]3(O)C[C@H](OC(=O)[C@H](O)[C@@H](NC(=O)c4ccccc4)c4ccccc4)C(C)=C1C3(C)C)[C@]1(OC(C)=O)CO[C@@H]1C[C@@H]2O` [Paclitaxel; Taxol], the relative viability was 0.301 ± 0.048.

Regarding `CS(=O)(=O)CCNCc1ccc(-c2ccc3ncnc(Nc4ccc(OCc5cccc(F)c5)c(Cl)c4)c3c2)o1` [Lapatinib ditosylate; Lapatinib; Lapatinib Ditosylate], the relative viability amounted to 0.562 ± 0.057.

Regarding `CC[C@H](Nc1ncnc2nc[nH]c12)c1nc2cccc(F)c2c(=O)n1-c1ccccc1`, the relative viability came out at 0.852 ± 0.035.

As to `COc1cccc(-c2cc(=O)c3ccccc3o2)c1N`, the relative viability was determined as 0.825 ± 0.078.

In the case of `CN(C)/N=N/c1[nH]cnc1C(N)=O` [Dacarbazine], the relative viability was found to be 1.07 ± 0.031.

With `O=NN(CCCl)C(=O)NC1CCCCC1` [Lomustine, CCNU; Lomustine], the relative viability was 0.976 ± 0.079.

`Cc1c(NC(=O)OC[C@@H]2COCCN2)cn2ncnc(Nc3ccc4c(cnn4Cc4cccc(F)c4)c3)c12`: the relative viability stood at 0.621 ± 0.052.

With `CCCNC(=O)Nc1ccc(Oc2ncnc3cc(OC)c(OC)cc23)cc1Cl`, the relative viability was found to be 0.895 ± 0.087.

For the molecule `Cc1cc(Nc2cc(N3CCN(C)CC3)nc(Sc3ccc(NC(=O)C4CC4)cc3)n2)n[nH]1`, the relative viability was determined as 0.459 ± 0.052.

On to `c1cncc(CN2CCC(n3ncc4c(N5CCOCC5)nc(-c5ccc6[nH]ccc6c5)nc43)CC2)c1`, for which the relative viability stood at 0.761 ± 0.073.

`N#Cc1ccc(C(c2ccc(C#N)cc2)n2cncn2)cc1` [Letrozole]: the relative viability was determined as 0.932 ± 0.037.

Turning to `CC(=O)Nc1cccc(-n2c(=O)n(C3CC3)c(=O)c3c(Nc4ccc(I)cc4F)n(C)c(=O)c(C)c32)c1`, the relative viability came to 0.0354 ± 0.0045.

As for `Cc1csc(-c2nnc(Nc3ccc(Oc4ncccc4-c4ccnc(N)n4)cc3)c3ccccc23)c1`, the relative viability was 0.441 ± 0.061.

`Clc1ccc(Nc2nnc(Cc3ccncc3)c3ccccc23)cc1` [Vatalanib]: the relative viability worked out at 0.874 ± 0.05.

With `Cc1ncc(-c2ccnc(Nc3ccc(S(C)(=O)=O)cc3)n2)n1C(C)C`, the relative viability came out at 0.69 ± 0.03.

Values taken from the supplement of paper PMC6279402.
